Calls of active or inactive are those of the source. Unless noted, no rule for the calls is given here.
Assays:
[1] = tested on: Wnt5a (protein binding on small-molecule microarray); assay: small molecules binding Wnt5a protein – biophysical, small-molecule microarray, 635/667 nm fluorescence, primary screen (AID 1142); conditions: 635 nm fluorescence, higher = more signal;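 also: fluorescence read at 667 nm with signal to noise per printed feature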
[2] = ATP-based viability of Huh7 replicon cells – cell-based, CellTiter-Glo luminescence, basal, 48 h, cytotoxicity control for HCV replication inhibitor project, primary screen (AID 1143); conditions: higher = more signal, called active from +8 up or from −8 down;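 also: Huh7 hepatoma cells carrying a hepatitis C replication reporter with no stimulus; test concentration not given here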
[3] = Pseudomonas biofilm growth suppression – PAO1 strain, BacTiter-Glo luminescence, LB-PBS, primary screen (AID 1144); conditions: P. aeruginosa PAO1 biofilm, 12 h, higher = more signal
[4] = basal CRE-LacZ reporter activity in PC12 – cell-based, unstimulated, primary screen (AID 1145); conditions: no forskolin, luminescence, 4.5 h, higher = more signal, called active from +8 up or from −8 down
[5] = forskolin-driven CRE-LacZ activity in PC12 – cell-based, CRE-LacZ reporter, forskolin-stimulated, primary screen (AID 1146); conditions: luminescence, 4.5 h, higher = more signal, called active from +8 up or from −8 down;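 also: PC12 cells with 6xCRE LacZ reporter stimulated by forskolin 10 µM; beta-galactosidase reporter signal reflecting CREB driven transcription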
[6] = biological target: Streptavidin (Streptomyces avidinii) (UniProt P22629); assay: compounds binding control protein streptavidin – biophysical, small-molecule microarray, 635/667 nm fluorescence, artefact control for SMM compound annotation, primary screen (AID 1147); conditions: higher = more signal;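 also: signal reflects streptavidin binding to arrayed compounds as a control protein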
[7] = probe aInhba binding on compound microarray – biochemical, small-molecule microarray, 635/667 nm fluorescence, primary screen (AID 1148); conditions: higher = more signal;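 also: score merges 667nm spot fluorescence with signal-to-noise for antibody binding to printed compounds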
Torsin-1A (Homo sapiens) [8] = biological target: Torsin-1A (Homo sapiens) (UniProt O14656); assay: TOR1A wild-type binding on microarray – cell lysate, small-molecule microarray, lysate, 635/667 nm, primary screen (AID 1149); conditions: COS7 hTOR1A-WT lysate, 635 nm fluorescence, higher = more signal
Torsin-1A (Homo sapiens) [9] = biological target: Torsin-1A (Homo sapiens) (UniProt O14656); assay: torsin A mutant lysate binding on microarrays – cell lysate, small-molecule microarray, COS7 lysate, 635/667 nm fluorescence, primary screen (AID 1150); conditions: COS7 hTOR1A mutant lysate, 635 nm fluorescence, higher = more signal;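 also: score pools 667 nm emission and signal to noise measuring lysate protein binding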
[10] = tested on: Sonic hedgehog protein (Shh); assay: Sonic hedgehog microarray binding compounds – biochemical, small-molecule microarray, 635/667 nm fluorescence, primary screen (AID 1151); conditions: 635 nm fluorescence, higher = more signal;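 also: Shh protein binding to compounds spotted on small-molecule microarray slides; score combines spot fluorescence intensity with signal-to-noise across triplicate slides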
[11] = optical density shifts of acrAB sulA E. coli – strain DRC41, OD650, 48 h, E. coli filamentation inducer project, primary screen (AID 1152); conditions: higher = more signal, called active from +8 up or from −8 down;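 also: E. coli MC1000 strain DRC41 lacking acrAB efflux pump and sulA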
[12] = probe aLefty1 binding on compound microarray – biochemical, small-molecule microarray, 635/667 nm fluorescence, primary screen (AID 1153); conditions: higher = more signal;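 also: score merges spot fluorescence with signal-to-noise ratio from the scanned slide images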
[13] = plasmodial surface anion channel blockers, osmotic lysis – cell-based, P. falciparum Indochina, OD700, 1 h, primary screen (AID 1154); conditions: P. falciparum Indochina infected RBC osmotic lysis, higher = more signal, called active from +8 up or from −8 down
[14] = plasmodial surface anion channel blockers, osmotic lysis – cell-based, P. falciparum Indochina, OD700, 2 h, primary screen (AID 1155);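 also: lysis reports solute entry through the parasite surface anion channel PSAC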; conditions: P. falciparum Indochina infected erythrocytes, higher = more signal, called active from +8 up or from −8 down
[15] = changes in parasitized red cell lysis, either direction – P. falciparum Indochina, OD700, 3 h, PSAC antagonist project, primary screen (AID 1156); conditions: P. falciparum-infected erythrocytes, osmotic lysis, higher = more signal, called active from +8 up or from −8 down
[16] = plasmodial surface anion channel blockers, osmotic lysis – cell-based, P. falciparum Indochina, OD700, 18 h, primary screen (AID 1157); conditions: P. falciparum Indochina infected erythrocytes, osmotic lysis OD700, 18 h; higher = more signal, called active from +8 up or from −8 down
[17] = S6 kinase pathway phospho-S6 level changes – cell-based, A549, cytoblot, luminescence, serum-stimulated, primary screen (AID 1158); conditions: 5 h, higher = more signal;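 also: serum-stimulated A549 lung adenocarcinoma cells; signal is phosphorylated S6 detected by cytoblot immunostaining with HRP secondary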
[18] = biological target: NADPH oxidase 2 (Homo sapiens) (UniProt P04839); assay: compounds shifting NOX2 Amplex Red fluorescence – cell-based, HEK293-NOX2, PMA-stimulated, NOX inhibitor project, primary screen (AID 1159); conditions: 45 min, higher = more signal, called active from +8 up or from −8 down; also: test concentration not given here
[19] = biological target: NADPH oxidase 4 (Homo sapiens) (UniProt Q9NPH5); assay: compounds shifting NOX4 Amplex Red fluorescence – cell-based, HEK293-NOX4, tetracycline-induced, NOX inhibitor project, primary screen (AID 1160); conditions: HEK293-NOX4, Amplex Red H2O2 fluorescence, 45 min; higher = more signal, called active from +8 up or from −8 down
[20] = biological target: NADPH oxidase 5 (Homo sapiens) (UniProt Q96PH1); assay: compounds shifting NOX5 Amplex Red fluorescence – cell-based, HEK293-NOX5, NOX inhibitor project, primary screen (AID 1161); conditions: HEK293-NOX5, ionomycin, 45 min, higher = more signal
NADPH oxidase 5 (Homo sapiens), sequence (Q96PH1 whole entry, looked up): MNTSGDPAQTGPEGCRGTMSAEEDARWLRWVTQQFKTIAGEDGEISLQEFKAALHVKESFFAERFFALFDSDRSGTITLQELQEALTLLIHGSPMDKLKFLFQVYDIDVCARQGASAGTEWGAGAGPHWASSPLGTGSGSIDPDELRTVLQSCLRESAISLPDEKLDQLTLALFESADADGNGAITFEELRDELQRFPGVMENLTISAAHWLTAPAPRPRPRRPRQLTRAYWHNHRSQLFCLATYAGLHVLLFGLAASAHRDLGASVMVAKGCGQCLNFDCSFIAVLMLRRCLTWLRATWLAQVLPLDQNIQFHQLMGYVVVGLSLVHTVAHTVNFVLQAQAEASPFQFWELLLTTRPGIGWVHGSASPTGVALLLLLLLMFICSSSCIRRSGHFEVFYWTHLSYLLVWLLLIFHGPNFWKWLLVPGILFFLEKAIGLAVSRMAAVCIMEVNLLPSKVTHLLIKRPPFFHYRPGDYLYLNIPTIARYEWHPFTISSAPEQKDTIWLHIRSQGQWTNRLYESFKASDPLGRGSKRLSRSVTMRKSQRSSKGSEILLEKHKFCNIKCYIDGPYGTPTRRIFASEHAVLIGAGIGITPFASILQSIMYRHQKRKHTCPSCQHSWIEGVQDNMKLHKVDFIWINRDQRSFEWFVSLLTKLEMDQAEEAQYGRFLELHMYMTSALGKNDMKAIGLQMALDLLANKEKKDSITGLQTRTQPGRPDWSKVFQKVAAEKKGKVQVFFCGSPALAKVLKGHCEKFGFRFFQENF

NADPH oxidase 2 (Homo sapiens), sequence (P04839 whole entry, looked up): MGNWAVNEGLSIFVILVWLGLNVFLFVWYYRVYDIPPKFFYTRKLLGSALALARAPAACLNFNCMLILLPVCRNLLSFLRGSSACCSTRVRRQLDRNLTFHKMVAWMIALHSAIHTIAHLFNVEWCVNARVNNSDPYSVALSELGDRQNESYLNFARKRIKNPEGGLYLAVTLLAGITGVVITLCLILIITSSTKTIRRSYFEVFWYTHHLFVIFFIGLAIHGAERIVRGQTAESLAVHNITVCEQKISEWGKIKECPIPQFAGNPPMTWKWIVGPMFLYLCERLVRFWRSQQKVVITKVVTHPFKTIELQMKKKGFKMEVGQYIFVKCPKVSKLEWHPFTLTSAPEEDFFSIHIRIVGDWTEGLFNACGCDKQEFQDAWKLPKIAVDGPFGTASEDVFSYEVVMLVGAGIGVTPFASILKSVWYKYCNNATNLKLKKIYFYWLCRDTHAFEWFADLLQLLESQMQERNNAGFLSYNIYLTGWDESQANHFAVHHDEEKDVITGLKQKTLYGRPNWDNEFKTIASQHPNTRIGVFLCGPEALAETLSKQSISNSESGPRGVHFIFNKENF
Streptavidin (Streptomyces avidinii), sequence (P22629 whole entry, looked up): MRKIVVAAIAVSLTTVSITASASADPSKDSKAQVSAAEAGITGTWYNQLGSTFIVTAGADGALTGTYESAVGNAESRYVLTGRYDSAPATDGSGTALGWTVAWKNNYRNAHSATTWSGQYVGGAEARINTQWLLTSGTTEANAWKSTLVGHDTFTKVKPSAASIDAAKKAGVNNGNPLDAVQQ
Torsin-1A (Homo sapiens), sequence (O14656 whole entry, looked up): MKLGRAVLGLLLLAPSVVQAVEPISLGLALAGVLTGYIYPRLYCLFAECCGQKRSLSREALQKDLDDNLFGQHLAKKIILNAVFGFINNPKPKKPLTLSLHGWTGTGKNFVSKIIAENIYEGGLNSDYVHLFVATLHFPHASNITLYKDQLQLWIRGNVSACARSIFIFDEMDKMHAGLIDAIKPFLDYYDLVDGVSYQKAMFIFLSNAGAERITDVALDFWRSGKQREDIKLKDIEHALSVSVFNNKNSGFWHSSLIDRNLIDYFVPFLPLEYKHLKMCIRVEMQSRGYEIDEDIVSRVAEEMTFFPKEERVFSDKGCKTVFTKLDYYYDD
NADPH oxidase 4 (Homo sapiens), sequence (Q9NPH5 whole entry, looked up): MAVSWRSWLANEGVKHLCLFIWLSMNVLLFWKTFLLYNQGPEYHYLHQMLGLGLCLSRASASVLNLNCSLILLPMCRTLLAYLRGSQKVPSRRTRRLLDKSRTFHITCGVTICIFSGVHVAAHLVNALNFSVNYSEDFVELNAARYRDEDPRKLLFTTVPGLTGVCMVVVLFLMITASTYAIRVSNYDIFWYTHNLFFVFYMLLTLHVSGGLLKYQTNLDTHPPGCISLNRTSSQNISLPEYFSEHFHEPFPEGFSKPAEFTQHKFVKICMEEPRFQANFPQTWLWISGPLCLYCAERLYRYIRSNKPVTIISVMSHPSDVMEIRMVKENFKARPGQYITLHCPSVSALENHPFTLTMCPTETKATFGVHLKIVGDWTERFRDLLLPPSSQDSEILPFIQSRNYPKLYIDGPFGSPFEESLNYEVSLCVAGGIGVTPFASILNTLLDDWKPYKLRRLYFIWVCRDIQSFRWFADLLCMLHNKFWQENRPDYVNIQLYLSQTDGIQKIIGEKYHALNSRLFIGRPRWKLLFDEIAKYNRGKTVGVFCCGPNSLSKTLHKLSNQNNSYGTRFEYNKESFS

Structure (SMILES) | composite z-score [1] | z-score [2] | z-score [3] | z-score [4] | z-score [5] | composite z-score [6] | composite z-score [7] | composite z-score (Torsin-1A (Homo sapiens) [8]) | composite z-score (Torsin-1A (Homo sapiens) [9]) | composite z-score [10] | z-score [11] | composite z-score [12] | z-score [13] | z-score [14] | z-score [15] | z-score [16] | z-score [17] | z-score [18] | z-score [19] | z-score [20]
C#CCCCON=C1C[C@@H](O)[C@@H](O)[C@@H]2[C@@H]3C(=O)N(CC)C(=O)[C@@H]3CC[C@H]12 | 0.401 | 0.0934 (inactive) | 0.203 (inactive) | 0.252 (inactive) | 0.0606 (inactive) | 0.0761 | -0.0986 | 0.259 | 0.937 | 0.275 | 0.135 (inactive) | -0.0035 | 0.129 (inactive) | 0.238 (inactive) | -0.0312 (inactive) | 0.0581 (inactive) | -0.403 | -0.88 (inactive) | -0.231 (inactive) | 0.15
C[C@@H]1C=CCC(=O)OC[C@H](C)C(=O)N[C@@H](Cc2ccccc2)C(=O)OC1 | 0.033 | -3.11 (inactive) | -1.23 (inactive) | 1.43 (inactive) | -0.846 (inactive) | -0.0535 | -0.0736 | 0.519 | 0.59 | 0.638 | -0.596 (inactive) | -0.0287 | 0.296 (inactive) | -0.506 (inactive) | -0.307 (inactive) | -1.2 (inactive) | 0.826 | -0.348 (inactive) | -0.928 (inactive) | -0.396
COc1ccc(O[C@H]2C=C[C@@H](c3ccccc3)O[C@@H]2COC(=O)CCC(C)=NOC[C@@H](O)COCc2ccco2)cc1 | -1.31 | -1.42 (inactive) | 0.104 (inactive) | 3.94 (inactive) | -0.215 (inactive) | -2.51 | -0.443 | -6.12 | -2.73 | -1.09 | -1.45 (inactive) | -1.43 | 6.71 (inactive) | -1.05 (inactive) | 0.382 (inactive) | -2.06 (inactive) | 1.18 | -3.53 (inactive) | -0.876 (inactive) | -4.55
CCc1cc2c(nc1CC)CCN(CCC(C)=NOC[C@@H](C)[C@H](OCc1ccccc1)C(C)C)C2 | -0.608 | -1.09 (inactive) | 0.241 (inactive) | 0.387 (inactive) | 0.113 (inactive) | -1.39 | -0.302 | -0.94 | -1.22 | -0.267 | -0.64 (inactive) | -1.28 | 1.29 (inactive) | -2.02 (inactive) | 0.513 (inactive) | -2.16 (inactive) | 1.35 | -2.3 (inactive) | -0.642 (inactive) | -4.09
CC(=O)OC[C@H]1O[C@H](CC=NO[C@@H](C)c2cn([C@H](CO)Cc3ccccc3)nn2)C=C[C@@H]1OC(C)=O | 0.0065 | -2.35 (inactive) | -0.902 (inactive) | 1.67 (inactive) | 0.114 (inactive) | 0.777 | -0.0963 | 0.542 | 0.692 | 0.911 | -0.89 (inactive) | -0.196 | -0.719 (inactive) | -0.429 (inactive) | 0.656 (inactive) | -1.23 (inactive) | 0.703 | -2.05 (inactive) | -2.01 (inactive) | -1.41
O=C(NN=C1C[C@@H](O)[C@@H](O)[C@@H]2[C@@H]3C(=O)N(Cc4ccccc4)C(=O)[C@@H]3CC[C@H]12)OCc1ccccc1 | -0.014 | -0.575 (inactive) | -0.281 (inactive) | 0.0628 (inactive) | 0.401 (inactive) | -0.0198 | 0.0406 | 0.726 | 0.983 | 1.06 | -0.202 (inactive) | -0.279 | 0.464 (inactive) | -1.04 (inactive) | -0.999 (inactive) | -1.46 (inactive) | -0.276 | 1.49 (inactive) | 0.638 (inactive) | -0.0528
CC(=O)OC[C@H]1O[C@H](CC=NOC[C@@H](O)[C@H]2O[C@@H]3OC(C)(C)O[C@@H]3[C@H]2O)C=C[C@@H]1OC(C)=O | 0.0795 | 0.165 (inactive) | -0.0289 (inactive) | -1.3 (inactive) | -0.521 (inactive) | 0.168 | -0.152 | -0.197 | 0.071 | -0.0919 | -1.11 (inactive) | 0.145 | 0.466 (inactive) | 0.274 (inactive) | 0.0662 (inactive) | 0.466 (inactive) | -0.549 | -0.462 (inactive) | 0.136 (inactive) | -0.515
C[C@@H]1CC[C@H]2C(=O)O[C@@H](CN=[N+]=[N-])CN2[C@H]1c1ccc(Br)cc1 | -0.0229 | -3.67 (inactive) | -0.608 (inactive) | 3.37 (inactive) | -0.833 (inactive) | 0.414 | -0.179 | 0.48 | 0.581 | 0.888 | -2.31 (inactive) | -0.35 | 25.4 (active) | 8.11 (active) | 1.59 (inactive) | 2.16 (inactive) | 0.476 | -3.99 (inactive) | -3.91 (inactive) | -0.668

Reference: PubChem BioAssay
